Results as given in PubChem BioAssay (NCATS).
Results filed as inconclusive are left out. Values without a mark were called inactive. Active and inactive are the calls of the source. The call rests on the fitted dose curve; in most records, active means well fitted cell-killing curve with a large enough effect; inconclusive means small, poorly fitted or top-dose-only effect, or effect the other way; inactive means flat fitted curve, though single readings scatter.

test system: Tov-21-G; test: Primary qHTS to identify gynecologic anti-cancer compounds using libraries of approved drugs and bioactive compounds (AID 1345084); settings: Gynecologic cancer cell panel viability, ATPlite luminescence, 48 h; series mostly up to 57.5 µM; activity change, negative = cytotoxicity: at the top concentration; further: nearly all actives have a fitted effect of over 55% in size
How it was run: (§1)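 Cells, 1,000 per well, were allowed to settle for 16 h at 37 C before compound addition. Five concentrations were tested for 48 h, and viability was read by ATPlite luminescence after 15 min at room temperature.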
On the % scale 0 is the no-effect control and ±100 the full control effect; potency means the concentration at half of the fitted maximal effect.

Structure (SMILES)	activity change, negative = cytotoxicity	Potency
O=C(O)/C=C/c1cc2c(cc1O[C@@H]1O[C@H](CO)[C@@H](O)[C@H](O)[C@H]1O)OCO2	6% [at 38.5 µM]	
CC(C)O[C@@H]1O[C@H](CO)[C@@H](O)[C@H](O)[C@H]1O	9.94%	
CC1=C2C3OC(=O)C(C)C3(O)CCC2(C)CCC1O (stereo not given)	17.9%	
COC(=O)CC1CC(c2ccc(O)cc2)=NO1 (stereo not given)	-0.418%	
CC(=O)C12OC(C)(C)OC1CC1C3CCC4=CC(=O)C=CC4(C)C3(F)C(O)CC12C (stereo not given)	12.3%	
C[C@H]1O[C@@H](O[C@H]2CC[C@@]3(C)C(CC[C@]4(C)C3CC=C3C5CC(C)(C)CC[C@]5(C(=O)O)CC[C@]34C(=O)O)C2(C)C)[C@H](O)[C@@H](O)[C@@H]1O (stereo not given in full)	0.319% [at 25.3 µM]	
C=C1CCC2C(C)(C(=O)OC)CCCC2(C)C1CCC(C)CC(=O)O (stereo not given)	4.55% [at 38.5 µM]	
COc1ccccc1Oc1ccc(N(Cc2cccnc2)S(=O)(=O)CC(F)(F)F)cc1	-12.1%	
COc1ccc(Cl)c(Nc2nc3ccccc3nc2NS(=O)(=O)c2cccc(NC(=O)C(C)(C)N)c2)c1	0.145%	
COC(=O)C1=CO[C@@H](O[C@@H]2O[C@H](CO)[C@@H](O)[C@H](O)[C@H]2O)[C@H]2[C@@H]1C=C[C@@]21C=C([C@H](C)O)C(=O)O1	10.3% [at 25.3 µM]	
CC1(C)CC2=C3C=CC4C5(C)CCC(O)C(C)(C)C5CCC4(C)C3(C)CCC2(C)C(O)C1 (stereo not given)	8.09% [at 25.3 µM]	
O=C(O)c1ccc(OC2OC(CO)C(O)C(O)C2O)cc1 (stereo not given)	4.13%	
CC(C)CN(C[C@@H](O)[C@H](Cc1ccccc1)NC(=O)O[C@@H]1CO[C@H]2OCC[C@H]21)S(=O)(=O)c1ccc(N)cc1	19.9%	
C=C1C[C@]23C[C@H]1CC[C@H]2[C@@]1(C)CCC[C@@]2(C)C(=O)O[C@@H]([C@@H]3O)[C@@H]12	0.64% [at 38.5 µM]	
CC(=O)O[C@H]1C[C@@]2(C)[C@@H](CC[C@H]3[C@@]4(C)C=CC(=O)[C@@H](C)[C@@H]4[C@H](O)C(=O)[C@@]32C)/C1=C(/CCC=C(C)C)C(=O)O	-12.4% [at 25.3 µM]	
COC(=O)N[C@H](C(=O)N1[C@@H]2CC[C@@H](C2)[C@H]1c1nc2ccc(-c3ccc4c(c3)C(F)(F)c3cc(-c5cnc([C@@H]6CCC7(CC7)N6C(=O)[C@@H](NC(=O)OC)C(C)C)[nH]5)ccc3-4)cc2[nH]1)C(C)C	0.182% [at 25.3 µM]	
COc1ccc(C2(O)c3ccccc3NC(=O)C2O)cc1 (stereo not given)	10.7%	
O=C(CN1C(=O)C2(CCCC2)NCC1c1cc(F)cc(F)c1)Nc1ccc2c(c1)CC1(C2)C(=O)Nc2ncccc21 (stereo not given)	0.756%	
C=C1C(=O)OC2CC3(C)C(CC12)C(C)=CC(O)C3OC(C)=O (stereo not given)	4.05% [at 38.5 µM]	
C[C@@H]1O[C@@H](O[C@H]2[C@H](OC(=O)[C@]34CCC(C)(C)C[C@H]3C3=CCC5[C@@]6(C)C[C@H](O)[C@H](O[C@@H]7O[C@H](CO)[C@@H](O[C@H]8OC[C@](O)(CO)[C@H]8O)[C@H](O)[C@H]7O)[C@@](C)(CO)C6[C@H](O)C[C@@]5(C)[C@]3(C)C[C@H]4O)OC[C@H](O)[C@@H]2O)[C@H](O)[C@H](O)[C@H]1O[C@@H]1OC[C@@H](O)[C@H](O[C@@H]2OC[C@](O)(CO)[C@H]2O)[C@H]1O (stereo not given in full)	-9.27% [at 6.55 µM]	
O=C(O)[C@H](Cc1ccc(Nc2nccc3ccncc23)cc1)NC1=C(Br)C(=O)C12CCCCC2	2.91%	
CC(C)C(C(=O)N(C)C(C)C(N)=O)N(C)C(=O)C1CCCN1C(=O)/C=C/C=C/C(O)C(C)O (stereo not given)	-0.943% [at 25.3 µM]	
Nc1nc2c(c(=O)[nH]1)C[C@@H](CCc1ccc(C(=O)N[C@@H](CCC(=O)O)C(=O)O)cc1)CN2		100 nM (active)
CC1(O)CCCC2(C)C1CCC13CC(CO)C(CCC12)C3 (stereo not given)	1.93%	
CC(=O)/C=C/[C@H]1[C@](C)(O)[C@@H](O)[C@H](OC(C)=O)C2C(C)(C)CCC[C@@]21C (stereo not given in full)	1.72% [at 38.5 µM]	
C=C(C(=O)OC)C1C(O)CC2(C)C(=O)CCC(O)(CO)C2C1O (stereo not given)	4.29% [at 38.5 µM]	

test system: Tov112D; test: as above; settings: Gynecologic cancer cell panel viability, ATPlite luminescence, 48 h; series mostly up to 57.5 µM; activity change, negative = cytotoxicity: at the top concentration
How it was run: as §1

Structure (SMILES)	activity change, negative = cytotoxicity	Potency
COC(=O)CC(C)(O)CC(=O)OCc1ccc(O[C@@H]2O[C@H](CO)[C@@H](O)[C@H](O)[C@H]2O)cc1 (stereo not given in full)	2.66% [at 25.3 µM]	
CC[C@@H](O)C[C@@H]1C(C)=C[C@@H]2CCCC[C@@H]2[C@@]1(C)C(=O)O	-5.14%	
C=C1CCC2C(C)(C(=O)O)CCCC2(C)C1CC/C(=C\CO)CO (stereo not given)	10.1% [at 38.5 µM]	
Cc1oc2ccccc2c1CNC(=O)NCc1cccs1	1.53%	
CCC(C)C(=O)OC1CC(C)C=C2C=CC(C)C(CCC(O)CC(O)CC(=O)O)C21 (stereo not given)	0.524% [at 25.3 µM]	
C[C@]12C=C[C@@]3(CCC4[C@](C)(CO)CCC[C@@]4(C)C3CC1)C2 (stereo not given in full)	3.95%	
CC(C)CC1NC(=O)C(C)NC(=O)C(CC(C)C)OC(=O)CCCNC1=O (stereo not given)	-2.11% [at 38.5 µM]	
COC1/C=C/C(C)(O)C(SCC(N)C(=O)O)CC(=O)OC(C)C(C)CC/C=C/1C (stereo not given)	9.53% [at 25.3 µM]	
CC/C=C\CC1C(=O)C=CC1(CCCCCCCC(=O)O)OC(C)=O (stereo not given)	0.908% [at 38.5 µM]	
CC1OC(OC2C(C)OC(OC3C(O)C(CO)OC(O[C@H]4CC[C@@]5(C)C(CC[C@]6(C)C5CC=C5C7[C@@H](C)[C@H](C)CC[C@]7(C(=O)O)CC[C@]56C(=O)O)C4(C)C)C3O)C(O)C2O)C(O)C(O)C1O (stereo not given in full)	2.5% [at 11.6 µM]	
C[C@@H]1O[C@@H](OC[C@H]2O[C@@H](OC(CCCCc3ccc(O)cc3)CCc3ccc(O)cc3)[C@H](O)[C@@H](O)[C@@H]2O)[C@H](O)[C@H](O)[C@H]1O (stereo not given in full)	-2.07% [at 25.3 µM]	
CC(c1ncncc1F)C(O)(Cn1cncn1)c1ccc(F)cc1F (stereo not given)	5.46%	
CC1(C=O)CC[C@]2(C(=O)O[C@@H]3O[C@H](CO)[C@@H](O)[C@H](O)[C@H]3O)CC[C@]3(C)C(=CCC4[C@@]5(C)C[C@H](O)[C@H](O[C@@H]6OC[C@@H](O)[C@H](O)[C@H]6O)[C@@](C)(CO)C5CC[C@]43C)C2C1 (stereo not given in full)	-0.249% [at 11.6 µM]	
O=C(O)/C=C/c1cc2c(cc1O[C@@H]1O[C@H](CO)[C@@H](O)[C@H](O)[C@H]1O)OCO2	-5.08% [at 38.5 µM]	
CC(C)O[C@@H]1O[C@H](CO)[C@@H](O)[C@H](O)[C@H]1O	9.04%	
CC1=C2C3OC(=O)C(C)C3(O)CCC2(C)CCC1O (stereo not given)	2.18%	
COC(=O)CC1CC(c2ccc(O)cc2)=NO1 (stereo not given)	-16.5%	
CC(=O)C12OC(C)(C)OC1CC1C3CCC4=CC(=O)C=CC4(C)C3(F)C(O)CC12C (stereo not given)	4.2%	
C[C@H]1O[C@@H](O[C@H]2CC[C@@]3(C)C(CC[C@]4(C)C3CC=C3C5CC(C)(C)CC[C@]5(C(=O)O)CC[C@]34C(=O)O)C2(C)C)[C@H](O)[C@@H](O)[C@@H]1O (stereo not given in full)	3.02% [at 25.3 µM]	
C=C1CCC2C(C)(C(=O)OC)CCCC2(C)C1CCC(C)CC(=O)O (stereo not given)	3.93% [at 38.5 µM]	

Structure (SMILES)	activity change, negative = cytotoxicity	Potency
COc1ccccc1Oc1ccc(N(Cc2cccnc2)S(=O)(=O)CC(F)(F)F)cc1	2.57%	
COc1ccc(Cl)c(Nc2nc3ccccc3nc2NS(=O)(=O)c2cccc(NC(=O)C(C)(C)N)c2)c1	-4.5%	
COC(=O)C1=CO[C@@H](O[C@@H]2O[C@H](CO)[C@@H](O)[C@H](O)[C@H]2O)[C@H]2[C@@H]1C=C[C@@]21C=C([C@H](C)O)C(=O)O1	14% [at 25.3 µM]	
CC1(C)CC2=C3C=CC4C5(C)CCC(O)C(C)(C)C5CCC4(C)C3(C)CCC2(C)C(O)C1 (stereo not given)	0.214% [at 25.3 µM]	
O=C(O)c1ccc(OC2OC(CO)C(O)C(O)C2O)cc1 (stereo not given)	6.58%	
CC(C)CN(C[C@@H](O)[C@H](Cc1ccccc1)NC(=O)O[C@@H]1CO[C@H]2OCC[C@H]21)S(=O)(=O)c1ccc(N)cc1	11.9%	
C=C1C[C@]23C[C@H]1CC[C@H]2[C@@]1(C)CCC[C@@]2(C)C(=O)O[C@@H]([C@@H]3O)[C@@H]12	-0.969% [at 38.5 µM]	
CC(=O)O[C@H]1C[C@@]2(C)[C@@H](CC[C@H]3[C@@]4(C)C=CC(=O)[C@@H](C)[C@@H]4[C@H](O)C(=O)[C@@]32C)/C1=C(/CCC=C(C)C)C(=O)O	-1.79% [at 25.3 µM]	
COC(=O)N[C@H](C(=O)N1[C@@H]2CC[C@@H](C2)[C@H]1c1nc2ccc(-c3ccc4c(c3)C(F)(F)c3cc(-c5cnc([C@@H]6CCC7(CC7)N6C(=O)[C@@H](NC(=O)OC)C(C)C)[nH]5)ccc3-4)cc2[nH]1)C(C)C	0.642% [at 25.3 µM]	
COc1ccc(C2(O)c3ccccc3NC(=O)C2O)cc1 (stereo not given)	6.94%	
O=C(CN1C(=O)C2(CCCC2)NCC1c1cc(F)cc(F)c1)Nc1ccc2c(c1)CC1(C2)C(=O)Nc2ncccc21 (stereo not given)	4.1%	
C=C1C(=O)OC2CC3(C)C(CC12)C(C)=CC(O)C3OC(C)=O (stereo not given)	17% [at 38.5 µM]	
C[C@@H]1O[C@@H](O[C@H]2[C@H](OC(=O)[C@]34CCC(C)(C)C[C@H]3C3=CCC5[C@@]6(C)C[C@H](O)[C@H](O[C@@H]7O[C@H](CO)[C@@H](O[C@H]8OC[C@](O)(CO)[C@H]8O)[C@H](O)[C@H]7O)[C@@](C)(CO)C6[C@H](O)C[C@@]5(C)[C@]3(C)C[C@H]4O)OC[C@H](O)[C@@H]2O)[C@H](O)[C@H](O)[C@H]1O[C@@H]1OC[C@@H](O)[C@H](O[C@@H]2OC[C@](O)(CO)[C@H]2O)[C@H]1O (stereo not given in full)	-0.812% [at 6.55 µM]	
O=C(O)[C@H](Cc1ccc(Nc2nccc3ccncc23)cc1)NC1=C(Br)C(=O)C12CCCCC2	-0.543%	
CC(C)C(C(=O)N(C)C(C)C(N)=O)N(C)C(=O)C1CCCN1C(=O)/C=C/C=C/C(O)C(C)O (stereo not given)	3.5% [at 25.3 µM]	
Nc1nc2c(c(=O)[nH]1)C[C@@H](CCc1ccc(C(=O)N[C@@H](CCC(=O)O)C(=O)O)cc1)CN2		1.26 µM (active)
CC1(O)CCCC2(C)C1CCC13CC(CO)C(CCC12)C3 (stereo not given)	5.8%	
CC(=O)/C=C/[C@H]1[C@](C)(O)[C@@H](O)[C@H](OC(C)=O)C2C(C)(C)CCC[C@@]21C (stereo not given in full)	-1.1% [at 38.5 µM]	
C=C(C(=O)OC)C1C(O)CC2(C)C(=O)CCC(O)(CO)C2C1O (stereo not given)	5.66% [at 38.5 µM]	
